Whole data set: some 16,000 sequences, median “rpm ratio (pull-down/input)” near 0.5, cut for the highest 2% near 5.5. The list comes from a sample in which the highest values are over-represented; it also holds similar and randomly drawn sequences.

The test deals with T1, MBP-FoxP3dN (Mus musculus, UniProt Q99JB6 188-423).
T1 sequence: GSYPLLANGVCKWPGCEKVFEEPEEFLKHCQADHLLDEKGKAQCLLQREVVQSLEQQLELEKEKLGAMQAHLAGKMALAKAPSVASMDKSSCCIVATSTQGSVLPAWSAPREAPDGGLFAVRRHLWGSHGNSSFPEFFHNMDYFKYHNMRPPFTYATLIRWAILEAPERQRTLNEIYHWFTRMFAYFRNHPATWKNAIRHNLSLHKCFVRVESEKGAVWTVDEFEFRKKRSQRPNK
As to the kind of experiment: PD-seq (MBP pull-down with sequencing); 20 mM Tris-HCl pH 7.5, 100 mM NaCl, 1.5 mM MgCl2, 0.4 uM protein, 0.1 uM dsDNA library, 30 min, room temperature, amylose pull-down; high values mean tight binding. The note with it: protein: recombinant; tags: His6-MBP; chain copies: 2; dsDNA, one strand shown. The method, boiled down:
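Binding is the reads-per-million enrichment of pull-down relative to input, pooled across replicates. For this, 0.4 µM His6-MBP-tagged mouse FoxP3 or FoxP1 fragment lacking the N-terminus, made in E. coli, was incubated with 0.1 µM Klenow-filled double-stranded degenerate DNA library for 30 min at room temperature in Tris pH 7.5 buffer with NaCl and MgCl2. Complexes bound to amylose resin were washed three times before proteinase K released the DNA for PCR barcoding and Illumina sequencing.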
In the case of “GATGATTGTTCTCCCAGCTGATGAATTGCGCCACTCGAGTAAACAAATTTTCCTAATCTTTCTGTTCAAGCGCCATCTAC”, the binding signal was 7.19 RPM ratio (pull-down/input).
For “GATGATTGTTCTCCCAGCTGATGAATTCTTTGTTTCGAGTAAACAAATTTTCCTAATCTTTCTGTTCAAGCGCCATCTAC”, the binding signal is 0.575 RPM ratio (pull-down/input).
With “GATGATTGTTCTCCCAGCTGATGAATTGCGAGGGTCGAGTAAACAAATTTTCCTAATCTTTCTGTTCAAGCGCCATCTAC” the figure was 0.611 RPM ratio (pull-down/input).
With “GATGATTGTTCTCCCAGCTGATGAATTGTATTCCTCGAGTAAACAAATTTTCCTAATCTTTCTGTTCAAGCGCCATCTAC” the figure was 1.97 RPM ratio (pull-down/input); with “GATGATTGTTCTCCCAGCTGATGAATTATAAAGATCGAGTAAACAAATTTTCCTAATCTTTCTGTTCAAGCGCCATCTAC”, 0.233 RPM ratio (pull-down/input).
Consider “GATGATTGTTCTCCCAGCTGATGAATTTGTTGCATCGAGTAAACAAATTTTCCTAATCTTTCTGTTCAAGCGCCATCTAC”, for which the binding signal was 7.07 RPM ratio (pull-down/input).
With “GATGATTGTTCTCCCAGCTGATGAATTCACGTGTTCGAGTAAACAAATTTTCCTAATCTTTCTGTTCAAGCGCCATCTAC” the figure was 0.58 RPM ratio (pull-down/input); with “GATGATTGTTCTCCCAGCTGATGAATTATGCAACTCGAGTAAACAAATTTTCCTAATCTTTCTGTTCAAGCGCCATCTAC”, 6.6 RPM ratio (pull-down/input).
Consider “GATGATTGTTCTCCCAGCTGATGAATTCAGTAGATCGAGTAAACAAATTTTCCTAATCTTTCTGTTCAAGCGCCATCTAC”, for which the binding signal was 0.408 RPM ratio (pull-down/input).
Consider “GATGATTGTTCTCCCAGCTGATGAATTTCTACCGTCGAGTAAACAAATTTTCCTAATCTTTCTGTTCAAGCGCCATCTAC”, for which the binding signal is 0.222 RPM ratio (pull-down/input).
Take “GATGATTGTTCTCCCAGCTGATGAATTTTATTGGTCGAGTAAACAAATTTTCCTAATCTTTCTGTTCAAGCGCCATCTAC”: the binding signal was 4.94 RPM ratio (pull-down/input).
With “GATGATTGTTCTCCCAGCTGATGAATTACGTGACTCGAGTAAACAAATTTTCCTAATCTTTCTGTTCAAGCGCCATCTAC”, the binding signal is 0.737 RPM ratio (pull-down/input).
With “GATGATTGTTCTCCCAGCTGATGAATTAGTTGTGTCGAGTAAACAAATTTTCCTAATCTTTCTGTTCAAGCGCCATCTAC” the figure was 6.21 RPM ratio (pull-down/input); with “GATGATTGTTCTCCCAGCTGATGAATTATTCTGCTCGAGTAAACAAATTTTCCTAATCTTTCTGTTCAAGCGCCATCTAC”, 0.328 RPM ratio (pull-down/input).
The figure for “GATGATTGTTCTCCCAGCTGATGAATTCCAGTGGTCGAGTAAACAAATTTTCCTAATCTTTCTGTTCAAGCGCCATCTAC” is 0.415 RPM ratio (pull-down/input); for “GATGATTGTTCTCCCAGCTGATGAATTAAACGCATCGAGTAAACAAATTTTCCTAATCTTTCTGTTCAAGCGCCATCTAC” it is 1.19 RPM ratio (pull-down/input).
Turning to “GATGATTGTTCTCCCAGCTGATGAATTCTGTTTGTCGAGTAAACAAATTTTCCTAATCTTTCTGTTCAAGCGCCATCTAC”, the binding signal is 6.99 RPM ratio (pull-down/input).
Regarding “GATGATTGTTCTCCCAGCTGATGAATTCGTAGCATCGAGTAAACAAATTTTCCTAATCTTTCTGTTCAAGCGCCATCTAC”, the binding signal was 1.31 RPM ratio (pull-down/input).
For “GATGATTGTTCTCCCAGCTGATGAATTTTGCGTGTCGAGTAAACAAATTTTCCTAATCTTTCTGTTCAAGCGCCATCTAC”, the binding signal was 5.56 RPM ratio (pull-down/input).
For “GATGATTGTTCTCCCAGCTGATGAATTTATACCTTCGAGTAAACAAATTTTCCTAATCTTTCTGTTCAAGCGCCATCTAC”, the binding signal was 0.85 RPM ratio (pull-down/input).
In the case of “GATGATTGTTCTCCCAGCTGATGAATTCGCGCCATCGAGTAAACAAATTTTCCTAATCTTTCTGTTCAAGCGCCATCTAC”, the binding signal was 2.63 RPM ratio (pull-down/input).
Take “GATGATTGTTCTCCCAGCTGATGAATTGACACTCTCGAGTAAACAAATTTTCCTAATCTTTCTGTTCAAGCGCCATCTAC”: the binding signal was 0.6 RPM ratio (pull-down/input).
“GATGATTGTTCTCCCAGCTGATGAATTGCCTCTCTCGAGTAAACAAATTTTCCTAATCTTTCTGTTCAAGCGCCATCTAC”: the binding signal is 1.04 RPM ratio (pull-down/input).
With “GATGATTGTTCTCCCAGCTGATGAATTATTTGTGTCGAGTAAACAAATTTTCCTAATCTTTCTGTTCAAGCGCCATCTAC” the figure was 2.76 RPM ratio (pull-down/input); with “GATGATTGTTCTCCCAGCTGATGAATTAGTAGTATCGAGTAAACAAATTTTCCTAATCTTTCTGTTCAAGCGCCATCTAC”, 2.45 RPM ratio (pull-down/input); with “GATGATTGTTCTCCCAGCTGATGAATTGCCATCCTCGAGTAAACAAATTTTCCTAATCTTTCTGTTCAAGCGCCATCTAC”, 0.935 RPM ratio (pull-down/input).
“GATGATTGTTCTCCCAGCTGATGAATTTGTATTCTCGAGTAAACAAATTTTCCTAATCTTTCTGTTCAAGCGCCATCTAC”: the binding signal was 5.9 RPM ratio (pull-down/input).
The figure for “GATGATTGTTCTCCCAGCTGATGAATTGTTTGATTCGAGTAAACAAATTTTCCTAATCTTTCTGTTCAAGCGCCATCTAC” is 2.06 RPM ratio (pull-down/input); for “GATGATTGTTCTCCCAGCTGATGAATTAGGGCATTCGAGTAAACAAATTTTCCTAATCTTTCTGTTCAAGCGCCATCTAC” it is 5.05 RPM ratio (pull-down/input).
As to “GATGATTGTTCTCCCAGCTGATGAATTTATTTTTTCGAGTAAACAAATTTTCCTAATCTTTCTGTTCAAGCGCCATCTAC”, the binding signal is 4.63 RPM ratio (pull-down/input).
In the case of “GATGATTGTTCTCCCAGCTGATGAATTTACAGGCTCGAGTAAACAAATTTTCCTAATCTTTCTGTTCAAGCGCCATCTAC”, the binding signal was 0.441 RPM ratio (pull-down/input).
As for “GATGATTGTTCTCCCAGCTGATGAATTGTATTTCTCGAGTAAACAAATTTTCCTAATCTTTCTGTTCAAGCGCCATCTAC”, the binding signal is 2.06 RPM ratio (pull-down/input).

(Values after publication PMC12820563, “FoxP3 forms a head-to-head dimer in vivo and stabilizes its multimerization on adjacent microsatellites”.)
